According to PubChem BioAssay (EPA / NIEHS):
“And” between values parts separate entries of the source, which are not always exact repeats. Equal entries are not always repeated. Records with an inconclusive call do not appear. The source holds several records for some structures; these can differ, active in one and inactive in another. The source made the active and inactive calls. The calls were made as follows: active = hit-call score of the fitted dose curve at least 0.9, where 1 is the maximum; inconclusive = response in the unintended direction; inactive = score below 0.9.

Assay: TOX21_p53_BLA_p4_viability: Viability Assessment in the Tox21 HCT-116 p53 Agonism Beta-lactamase Assay, Phase 4 (AID 2283597);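 also: hits lower the luminescence signal meaning cytotoxicity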
Text: TOX21_p53_BLA_p4 is a cell-based, single-readout assay that uses HCT116, a human intestinal cell line, […] in a 1536-well plate.TOX21_p53_BLA_p4_viability is an assay readout measuring cellular ATP content and detected with CellTiter-Glo Luciferase-coupled ATP quantitation.TOX21_p53_BLA_p4_viability used a type of viability reporter where loss-of-signal activity can be used to understand changes in the cell viability. Furthermore, this assay endpoint can be referred to as a secondary readout, because this assay has produced multiple assay endpoints where this one serves a viability function. To generalize the intended target to other relatable targets, this assay endpoint is annotated to the cell cycle intended target family, where the subfamily is cytotoxicity.
Thawing Method: Place 14 mL of pre-warmed thaw medium into a 15 mL of conical tub. Remove the vial of cells to be thawed from liquid nitrogen and thaw rapidly by placing at 37C in a water bath with gentle agitation for 1-2 minutes. Decontaminate the vial by wiping with 70% ethanol before opening in a biological safety cabinet. Transfer the vial contents drop-wise into 14 mL of thaw medium in a sterile 15-mL conical tub. Centrifuge cells at 900 rpm for 4 minutes and resuspend in thaw medium. Transfer contents to the T75 tissue culture flask containing Thaw Medium and place flask in a humidified 37C/5% CO2 incubator. Switch to growth medium at first passage.Propagation Method: Aspirate medium, rinse once in DPBS, add 0.25% Trypsin/EDTA and swirl to coat the cell evenly. Add an equal volume of Growth Medium to inactivate Trypsin after 2-3 minutes incubation at 37C. Centrifuge cells at 900 rpm for 4 minutes and resuspend in growth medium. Cell should be passage or fed at least twice a week.Assay Protocol: Harvest cells from culture in growth medium and resuspend in assay medium. 2.2 Dispense 4000 cells/5 uL/well into 1536-well black/clear bottom plates using a Multidrop dispenser. After the cells were incubated at 37C for 5 hours, 23 nL of compounds dissolved in DMSO were transferred to the assay plate by a PinTool resulting in a 217-fold dilution. Incubate the plates for 16 hours at 37C, 5% CO2. Add 1 uL of 6X LiveBLAzer FRET B/G (CCF4-AM) Substrate Mixture to each well using a BioRAPTR dispenser and incubate the plates at room temperature for 2 hours. Measure fluorescence intensity at 460 and 530 nm emission and 405 nm excitation by an Envision detector. Data is expressed as the ratio of 460nm/530nm emissions. Add 4 uL of Cell-titer Glo to each well using BioRAPTR and incubate the plates at room temperature for […]. For cell viability readout that measures cytotoxicity, 4 ul/well of CellTiter-Glo reagent was added into the assay plates using a Flying Reagent Dispenser. After 30 min incubation at room temperature, the luminescence intensity in the plates was measured using a ViewLux plate reader.

Row | Structure (SMILES) | outcome | AC50
1 | COc1ccccc1NC(=O)c1cc2ccccc2cc1O | inactive | 
2 | CC1=CC(=O)c2ccccc2C1=O | inactive | 72.7 µM (active)
3 | CCC(=O)C=Cc1ccc(OC)cc1 | inactive | 
4 | CNNCc1ccc(C(=O)NC(C)C)cc1 | inactive | 
5 | CCOC(=O)CN[C@@H](C(=O)N1CC[C@H]1C(=O)NCc1ccc(/C(N)=N/O)cc1)C1CCCCC1 | inactive | 
6 | CCOCCOCC | inactive | 
7 | C[C@]12CC[C@@H]3c4ccc(O)cc4CC[C@H]3[C@@H]1C[C@@H](O)[C@@H]2O | inactive | 
8 | O=C1OC2(c3ccccc31)c1cc(I)c(O)c(I)c1Oc1c2cc(I)c(O)c1I | inactive | 58.1 µM (active)
9 | NNc1nc(-c2ccc([N+](=O)[O-])cc2)cs1 |  | 46.1 µM (active)
10 | CCCCCCCCCCCCCCCCCC[N+](C)(C)Cc1ccccc1 |  | 38.1 µM (active)
11 | CCCCCCCCCC=CCC1CC(=O)OC1=O (stereo not given) | inactive | 
12 | C=CC(C)(CCC=C(C)C)OC(C)=O (stereo not given) | inactive | 
13 | O=C(c1ccccc1)c1ccccc1 | inactive | 
14 | CC(C)C=O | inactive | 
15 | Cc1cc(=O)oc2cc(O)ccc12 | inactive | 
16 | Cc1ccc(S(=O)(=O)O)cc1 | inactive | 
17 | O=C(NO)c1ccccc1 | inactive | 
18 | CN(C)CCOC(c1ccccc1)c1ccccc1 | inactive | 
19 | Cc1ccc(C)c(S(=O)(=O)O)c1 | inactive | 

Row | Structure (SMILES) | outcome | AC50
20 | Cc1ccc(C(=O)c2ccccc2)cc1 | inactive | 
21 | CCCCc1oc2ccccc2c1C(=O)c1cc(I)c(OCCN(CC)CC)c(I)c1 |  | 31.3 µM (active) and 50.9 µM (active) and 23 µM (active)
22 | Cc1cc(C(C)(C)C)c(O)c(C(C)(C)C)c1 | inactive | 
23 | CCCCCCOC(=O)c1ccc(O)cc1 |  | 43.2 µM (active) and 64.2 µM (active)
24 | C=CC(=O)OCC(CO)(COCC(COC(=O)C=C)(COC(=O)C=C)COC(=O)C=C)COC(=O)C=C |  | 3.32 µM (active)
25 | c1cnc2c(c1)ccc1cccnc12 |  | 41.8 µM (active)
26 | COCN(COC)c1nc(N(COC)COC)nc(N(COC)COC)n1 | inactive | 
27 | CCCCCCCCCCCC[N+](C)(C)CCCCCCCCCCCC |  | 46.1 µM (active)
28 | CCCCCCCCCCCC(=O)NCCCN(C)C |  | 29 µM (active)
29 | OCC1CCC(CO)CC1 (stereo not given) | inactive | 
30 | O=C1c2ccccc2C(=O)c2c(O)c(O)cc(O)c21 | inactive | 
31 | CC(=O)CC(C)C | inactive | 
32 | Cc1cc(Cc2cc(C)cc(C(C)(C)C)c2O)c(O)c(C(C)(C)C)c1 |  | 12 µM (active) and 19.2 µM (active)
33 | O=C(CCCN1CCC(O)(c2ccc(Cl)cc2)CC1)c1ccc(F)cc1 | inactive | 
34 | CCCCCCc1ccc(N)cc1 | inactive | 
35 | CCCCCCCCCCCCCCCC(=O)OC | inactive | 
36 | Cc1ccccc1C(OCCN(C)C)c1ccccc1 (stereo not given) | inactive | 
37 | O=C(Nc1cccc([N+](=O)[O-])c1)c1cc2ccccc2cc1O |  | 16.6 µM (active)
38 | CN(C)c1ccc(C(=C2C=CC(=[N+](C)C)C=C2)c2ccccc2)cc1 |  | 1.36 µM (active) and 23 µM (active)
